Laboratory results: PubChem BioAssay (NCATS)
Results filed as inconclusive are left out. Unmarked numbers belong to inactive results. Calls come from the whole dose curve; as a rule, active = well fitted curve in the direction sought with a large enough effect; inconclusive = small, poorly fitted or top-dose-only effect, or another doubt; inactive = no such curve, though single readings can be large; an effect the other way counts as inactive or inconclusive.

Assay: qHTS of pediatric cancer cell lines to identify multiple opportunities for drug repurposing: Primary screen for control Hh wild type fibroblast cells (AID 1347106);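 note: a drop in luminescence marks cytotoxicity and a rise apparent proliferation; nearly all actives have a fitted effect of over 55% in size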
Conditions: Hh wild-type fibroblast viability, CellTiter-Glo luminescence, 48 h; series mostly up to 46 µM; activity change, negative = cytotoxic: at the top concentration
Outline: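 Cells (500-1,000/well) in growth media were settled 5 h at 37 degrees C, then given compounds for 48 h. Viability was read as CellTiter-Glo luminescence. Primary runs used MIPE at 11 points (0.78 nM-46 µM) and NPC at 8 points (0.59 nM-46 µM); follow-ups used 11 points.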
% is set by controls: 0 for no effect and ±100 for the full control effect.

Row | SMILES | activity change, negative = cytotoxic
1 | CCC(C(=O)OCCOCCN(CC)CC)c1ccccc1 (stereo not drawn) | 1.8%
2 | c1ccc(-c2nc[nH]c2-c2ccccc2)cc1 | 0.627%
3 | CC(CNC1CCCCC1)OC(=O)c1ccccc1 (stereo not drawn) | -2.85%
4 | CCCCCCCCCCC[C@@H](C[C@@H]1OC(=O)[C@H]1CCCCCC)OC(=O)[C@H](CC(C)C)NC=O | 7.86%
5 | C#C[C@]1(O)CC[C@H]2[C@@H]3CCC4=CC(=O)CC[C@@H]4[C@H]3CC[C@@]21CC | 4.5%
6 | CCN[C@@H]1C[C@H](N)[C@@H](OC2OC(CN)=CCC2N)[C@H](O)[C@H]1O[C@H]1OC[C@](C)(O)[C@H](NC)[C@H]1O (stereo partly drawn) | 8.24% [at 0.597 µM]
7 | C#C[C@]1(O)CC[C@H]2[C@@H]3CCC4=Cc5oncc5C[C@]4(C)[C@H]3CC[C@@]21C | 10.3%
8 | COc1cc([C@H]2Oc3cc([C@H]4Oc5cc(O)cc(O)c5C(=O)[C@@H]4O)ccc3O[C@@H]2CO)ccc1O | 3.67%
9 | CCc1oc2ccccc2c1C(=O)c1cc(I)c(O)c(I)c1 | -1.99%
10 | CN(Cc1ccc(C(C)(C)C)cc1)Cc1cccc2ccccc12 | 9.13%
11 | O=C1C(=O)c2ccccc2C(O)=C1C1CCC(c2ccc(Cl)cc2)CC1 (stereo not drawn) | 7.57%
12 | CCc1ccc(C(=O)C(C)CN2CCCCC2)cc1 (stereo not drawn) | -0.457%
13 | CNCCCCOc1ccccc1Cc1ccccc1 | -1.28%
14 | CCOC(=O)Nc1ccc2c(c1)N(C(=O)CCN1CCOCC1)c1ccccc1S2 | -17.7%
15 | CCOC(=O)c1ccc(N)cc1 | 0.489%
16 | NC(=O)c1ccccc1O | -6.17%
17 | CC(=O)Nc1ccc(S(=O)(=O)Nc2ccc([N+](=O)[O-])cc2)cc1 | 5.84%
18 | CCCCN1C[C@H](O)[C@@H](O)[C@H](O)[C@H]1CO | 6.05%
19 | CCCCCCCCCCCCSCCOCCO | 1.47%
20 | C[C@H]1[C@H]2CC[C@H]3[C@@H]4CC=C5C[C@@H](N(C)C)CC[C@]5(C)[C@H]4CC[C@]23CN1C | -5.93%
21 | O=C(c1ccc(F)cc1)C1CCN(CCn2c(=S)[nH]c3ccccc3c2=O)CC1 | 8.96%
22 | CCC1Nc2cc(Cl)c(S(N)(=O)=O)cc2S(=O)(=O)N1 (stereo not drawn) | 7.42%
23 | CCc1oc2ccccc2c1C(=O)c1cc(Br)c(O)c(Br)c1 | 7.24%
24 | CCNC(=O)NCc1cccc(Cl)c1 | -2.97%
25 | O=C(CCN1CCN2CCCC2C1)N1c2ccccc2Sc2ccc(Cl)cc21 (stereo not drawn) | -3.59% [at 16.1 µM]
26 | CCCCCCCCCCCCOCCOCCOCCOCCOCCOCCOCCOCCOCCO | 14%
27 | OC[C@H]1O[C@@H](Oc2ccc(O)cc2)[C@H](O)[C@@H](O)[C@@H]1O | 7.94%

Assay: qHTS of pediatric cancer cell lines to identify multiple opportunities for drug repurposing: Primary screen for Rh30 cells (AID 1347107); note: nearly all actives have a fitted effect of over 75% in size
Conditions: Rh30 rhabdomyosarcoma viability, CellTiter-Glo luminescence, 48 h; series mostly up to 46 µM; activity change, negative = cytotoxic: at the top concentration
Outline: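 Viability after 48 h compound treatment at 37C, 500-1,000 cells/well, read as ATP luminescence with CellTiter-Glo. Primary screens used 11-point (MIPE, 0.78 nM-46 µM) or 8-point (NPC, 0.59 nM-46 µM) final concentrations; follow-up screens used 11-point dilutions.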

Row | SMILES | activity change, negative = cytotoxic
28 | CCC(C(=O)OCCOCCN(CC)CC)c1ccccc1 (stereo not drawn) | -0.467%
29 | c1ccc(-c2nc[nH]c2-c2ccccc2)cc1 | 3.31%
30 | CC(CNC1CCCCC1)OC(=O)c1ccccc1 (stereo not drawn) | 12%
31 | CCCCCCCCCCC[C@@H](C[C@@H]1OC(=O)[C@H]1CCCCCC)OC(=O)[C@H](CC(C)C)NC=O | 18%
32 | CNCCc1ccccn1 | 29%
33 | C#C[C@]1(O)CC[C@H]2[C@@H]3CCC4=CC(=O)CC[C@@H]4[C@H]3CC[C@@]21CC | 14.9%
34 | CCN[C@@H]1C[C@H](N)[C@@H](OC2OC(CN)=CCC2N)[C@H](O)[C@H]1O[C@H]1OC[C@](C)(O)[C@H](NC)[C@H]1O (stereo partly drawn) | 14.5% [at 0.597 µM]
35 | O=[N+]([O-])c1cccc(S(=O)(=O)NCCNS(=O)(=O)c2cccc([N+](=O)[O-])c2)c1 | 13.5%
36 | C#C[C@]1(O)CC[C@H]2[C@@H]3CCC4=Cc5oncc5C[C@]4(C)[C@H]3CC[C@@]21C | 14%
37 | COc1cc([C@H]2Oc3cc([C@H]4Oc5cc(O)cc(O)c5C(=O)[C@@H]4O)ccc3O[C@@H]2CO)ccc1O | 12.4%
38 | CCc1oc2ccccc2c1C(=O)c1cc(I)c(O)c(I)c1 | 5.36%
39 | CN(Cc1ccc(C(C)(C)C)cc1)Cc1cccc2ccccc12 | 14%
40 | O=C1C(=O)c2ccccc2C(O)=C1C1CCC(c2ccc(Cl)cc2)CC1 (stereo not drawn) | 18.2%
41 | CCc1ccc(C(=O)C(C)CN2CCCCC2)cc1 (stereo not drawn) | 2.67%
42 | COc1cc(C(=O)NCc2ccc(OCCN(C)C)cc2)cc(OC)c1OC | 11.9%
43 | CC(=O)NCCCCCC(=O)O | 6.62%
44 | CN1CCN(CCC(=O)N2c3ccccc3Sc3ccc(C(F)(F)F)cc32)CC1 | 2.71%
45 | CNCCCCOc1ccccc1Cc1ccccc1 | 5.38%

Row | SMILES | activity change, negative = cytotoxic
46 | CCOC(=O)Nc1ccc2c(c1)N(C(=O)CCN1CCOCC1)c1ccccc1S2 | 7.04%
47 | CCOC(=O)c1ccc(N)cc1 | -0.188%
48 | NC(=O)c1ccccc1O | 12.6%
49 | CC(=O)Nc1ccc(S(=O)(=O)Nc2ccc([N+](=O)[O-])cc2)cc1 | 17.1%
50 | CC(C)(Cc1c[nH]c2ccccc12)NCC(O)COc1ccccc1C#N (stereo not drawn) | 14.4%
51 | CCCCN1C[C@H](O)[C@@H](O)[C@H](O)[C@H]1CO | 11.1%
52 | CCCCCCCCCCCCSCCOCCO | 16.1%
53 | C[C@H]1[C@H]2CC[C@H]3[C@@H]4CC=C5C[C@@H](N(C)C)CC[C@]5(C)[C@H]4CC[C@]23CN1C | -12.4%
54 | O=C(c1ccc(F)cc1)C1CCN(CCn2c(=S)[nH]c3ccccc3c2=O)CC1 | 6.53%
55 | CCCCC(CC)CN1CN(CC(CC)CCCC)CC(C)(N)C1 (stereo not drawn) | -11%
56 | CCC1Nc2cc(Cl)c(S(N)(=O)=O)cc2S(=O)(=O)N1 (stereo not drawn) | 19%
57 | CCc1oc2ccccc2c1C(=O)c1cc(Br)c(O)c(Br)c1 | 0.0772%
58 | CCNC(=O)NCc1cccc(Cl)c1 | 13.5%
59 | O=C(N/N=C/c1ccc([N+](=O)[O-])o1)c1ccc(O)cc1 | 5.42%
60 | O=C(CCN1CCN2CCCC2C1)N1c2ccccc2Sc2ccc(Cl)cc21 (stereo not drawn) | 5.26% [at 16.1 µM]
61 | CCN(CC)CCOC(=O)C(Cc1cccc2ccccc12)CC1CCCO1 (stereo not drawn) | 9.86%
62 | CCCCCCCCCCCCOCCOCCOCCOCCOCCOCCOCCOCCOCCO | -4.9%
63 | OC[C@H]1O[C@@H](Oc2ccc(O)cc2)[C@H](O)[C@@H](O)[C@@H]1O | 7.55%
